Hits are enriched below; roughly 5.1% of the tested compounds scored in any of these assays.
ROMK mod – human ROMK K+ channel modulation, primary screen. P48048. Tet-inducible ROMK, thallium flux fluorescence; actives lie on both sides. B-score at 10 µM. 130,000 compounds, 2% hits. AID 1918;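 active means signal ratio slope over the read window, or its plate-corrected B-score, at least 3 SD from the plate mean, either direction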;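 further: B-score of the F/F0 ratio slope over 7 to 12 s after thallium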
Cl transport mod – modulators of human KCC2 chloride dependent transport; Q9H2X9; KCC2 cells, thallium flux FluoZin-2 fluorescence; B-score of Tl+ flux slope (higher = more flux/activation; lower = inhibition) at 10 µM; 190,000 compounds, 2.2% hits;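 active means thallium flux slope and its plate-corrected score both differing from the plate sample mean at a set confidence after two filtering rounds, in either direction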;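 further: slope of fluorescence scaled to starting intensity during 10 to 20 s after thallium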
RAM network inh – yeast RAM network inhibition. inhibition, % at 50 µM. S. cerevisiae dse1pr::URA3 reporter, 5-FOA growth OD615, 2 d; analog-sensitive cbk1-as2 kinase mutant strain. AID 868. 190,000 compounds, 1.8% hits;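 active means inhibition above a set limit, 3 SD over mean compound inhibition, cut at about 8.4% in these data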;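 further: 0% = DMSO-only wells with no growth and 100% = 10 µM 1-NA-PP1 full growth; inhibition rescues growth on 5-FOA so higher OD means more RAM inhibition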
S1P4 ag – activates the human S1P4 receptor; 220,000 compounds, 0.35% hits; S1P4-expressing cell line, agonist reporter assay; activation, % at 4.98 µM; O95977; in the data active means activation above about 11%;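 further: 0% = DMSO vehicle and 100% = reference agonist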
Target sequence (O95977 whole entry, looked up): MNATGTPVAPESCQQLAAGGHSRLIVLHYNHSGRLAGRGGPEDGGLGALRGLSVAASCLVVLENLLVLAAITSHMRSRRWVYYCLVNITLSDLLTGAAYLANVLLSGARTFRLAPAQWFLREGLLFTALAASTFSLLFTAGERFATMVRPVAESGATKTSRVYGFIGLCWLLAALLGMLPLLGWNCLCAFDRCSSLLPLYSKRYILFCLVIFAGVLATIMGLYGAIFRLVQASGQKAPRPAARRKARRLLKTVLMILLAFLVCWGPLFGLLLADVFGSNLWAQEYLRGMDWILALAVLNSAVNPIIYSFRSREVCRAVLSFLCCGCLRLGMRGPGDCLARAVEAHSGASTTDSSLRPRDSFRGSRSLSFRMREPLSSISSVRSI
S1P3 antagonist – S1P3 (human) receptor antagonism | Q99500 | inhibition, % at 4.98 µM | 170,000 compounds, 0.27% hits | CHO S1P3 NFAT-BLA reporter, FRET fluorescence, antagonist mode;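 active means inhibition above the plate cutoff, the mean inhibition of test wells on that plate plus 3 SD, cut at about 28% in these data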;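 further: cells challenged with S1P at its EC80 of 0.8 µM; blue over green emission ratio from cleaved BLA substrate after 4 h stimulation; 0% = S1P-stimulated wells and 100% = unstimulated DMSO-only wells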
S1P4 antag – human S1P4 receptor antagonism; S1P4-expressing cells, antagonist mode, reporter read-out; inhibition, % at 4.98 µM; 220,000 compounds, 0.26% hits; AID 1510; in the data active means inhibition above about 29%;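 further: 0% = wells stimulated with agonist and 100% = vehicle wells without agonist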
RAM efflux-def – restores 5-FOA growth of efflux-deficient yeast; 1,200 tested, under 10 active; S. cerevisiae efflux-deficient reporter strain, 5-FOA growth OD615, 2 days; max inhibition, %; shares compounds with RAM network inh; call rule not given here;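 further: plate controls were vehicle for no effect and reference inhibitor for full effect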
Numbers without * were called inactive.

Screening COc1ccc(NC(=O)C23CC4CC(C2)CC(c2ccccc2)(C4)C3)c(OC)c1 returned Cl transport mod 0.4, RAM network inh 13*, S1P4 ag 0, S1P3 antagonist -1, S1P4 antag -1 and RAM efflux-def 4.
`CCCn1c(=O)c(C(=O)Nc2ccccc2C(=O)OC)c(O)c2ccccc21` gave Cl transport mod -0.72, RAM network inh 14*, S1P4 ag -1, S1P3 antagonist -23, S1P4 antag -6 and RAM efflux-def 2.
COC(=O)c1ccccc1NC(=O)CSc1nccc(C)n1 was read as ROMK mod -0.037, Cl transport mod -0.8, RAM network inh 2, S1P4 ag -4, S1P3 antagonist 1 and S1P4 antag -5.
Cc1nonc1CN(C)C(=O)CC1C(=O)NCCN1Cc1ccccc1C(F)(F)F (stereo unspecified) was read as ROMK mod 0.012, Cl transport mod 0.54, RAM network inh 0, S1P4 ag 0, S1P3 antagonist 14 and S1P4 antag 1.
`O=C1C2CC=CCC2C(=O)N1Cc1nnc(-c2ccccc2Br)o1` (stereo unspecified) gave ROMK mod 0.65, Cl transport mod -0.037, S1P4 ag 0, S1P3 antagonist -19 and S1P4 antag -2.
`Nc1ncnc(Sc2ccccc2)c1[N+](=O)[O-]` gave Cl transport mod -0.22, RAM network inh 73*, S1P4 ag 0, S1P3 antagonist -4, S1P4 antag -11 and RAM efflux-def 4.
`COc1cc(C2CC(=O)N(c3ccc(C)cc3)C(=O)C2)cc(OC)c1OC` gave ROMK mod 1.9, Cl transport mod 1.2, S1P4 ag -1, S1P3 antagonist -3 and S1P4 antag 6.
For O=C(N/N=C/c1c[nH]c2ccccc12)c1sc2ccccc2c1Cl the results were Cl transport mod 0.13, RAM network inh 2, S1P4 ag 1, S1P3 antagonist 4 and S1P4 antag -5.
O=C(c1ccccc1)N(Cc1cccnc1)C1(C(=O)Nc2ccccc2)CCCCC1 was read as ROMK mod 0.59, Cl transport mod 0.15, RAM network inh 16*, S1P4 ag 0, S1P3 antagonist -11, S1P4 antag -3 and RAM efflux-def 3.
Screening C#CCOC(=O)Nc1ccc(OCC(F)(F)F)nc1 returned Cl transport mod -0.89, S1P4 ag 1, S1P3 antagonist 2 and S1P4 antag 15.
Screening O=C(NC(=S)N1CCN(CCO)CC1)C12CC3CC(CC(C3)C1)C2 returned ROMK mod -0.11, Cl transport mod -1.3, RAM network inh 0, S1P4 ag 0, S1P3 antagonist -13 and S1P4 antag -6.
O=C(c1ccccc1)c1c[nH]c(C(=O)NCCCn2ccnc2)c1 was read as Cl transport mod 1.9, RAM network inh 2, S1P4 ag 0 and S1P4 antag -14.
`CCOc1cccc(C(=O)Nc2ccc3oc(-c4cccnc4)nc3c2)c1` gave Cl transport mod 0.07, S1P4 ag 1, S1P3 antagonist 12 and S1P4 antag 2.
For CCOc1ccc(-c2c(C(=O)N/N=C/c3ccc(OC)cc3)nnn2-c2nonc2N)cc1 the results were ROMK mod -0.13, Cl transport mod 0.66, RAM network inh 12*, S1P4 ag 1, S1P3 antagonist -19, S1P4 antag -16 and RAM efflux-def 1.
Screening CC(C)OCCCn1c(=NC(=O)c2ccncc2)c(C#N)cc2c(=O)n3ccccc3nc21 returned ROMK mod -0.95, RAM network inh 1, S1P4 ag 4, S1P3 antagonist -23 and S1P4 antag -12.
CCOC(=O)C1CCCN(c2ccc(NC(=O)c3snc4c(=O)[nH]cnc34)cc2)C1 (stereo unspecified) was read as ROMK mod 0.092, Cl transport mod 0.029, RAM network inh 4, S1P4 ag -2, S1P3 antagonist 8 and S1P4 antag -2.
`CCN(CC)S(=O)(=O)c1ccc(-c2csc(C)n2)s1` gave S1P4 ag 3, S1P3 antagonist 7 and S1P4 antag -10.
`COc1ccc(/C=C2\SC(=S)N(CC(=O)OCC(=O)Nc3ccc(C)cc3Cl)C2=O)cc1` gave ROMK mod -0.16, Cl transport mod 0.23, RAM network inh 13*, S1P4 ag 3, S1P3 antagonist -14, S1P4 antag -7 and RAM efflux-def 9.
Screening CCNC(=O)Cn1cc(C(F)(F)F)cc(Cl)c1=O returned Cl transport mod 0.22, S1P4 ag 0, S1P3 antagonist -9 and S1P4 antag -4.
Screening CC(C)=CCC/C(C)=C/Cc1c(O)ccc(C(=O)/C=C/c2ccc(O)cc2)c1O returned ROMK mod 1.3, Cl transport mod -1.4, RAM network inh 15*, S1P4 ag 1, S1P3 antagonist -13, S1P4 antag 7 and RAM efflux-def 5.
`O=C(NCc1ccccc1)C1=C[C@H](c2ccc(C(F)(F)F)cc2)C[C@H](OCc2ccc(CO)cc2)O1` gave Cl transport mod -0.2, RAM network inh 12*, S1P4 ag 0, S1P3 antagonist -12, S1P4 antag 15 and RAM efflux-def 4.
CCCSc1ccc(-c2nn(-c3ccccc3)cc2/C=C(/C#N)C(=O)NCCCOC)cc1 was read as ROMK mod 0.63, Cl transport mod -0.06, RAM network inh 16*, S1P4 ag 0, S1P3 antagonist -4, S1P4 antag 2 and RAM efflux-def 2.
CCN(CC)S(=O)(=O)c1ccc(N2CCN(S(=O)(=O)c3ccc4c(c3)OCCO4)CC2)nc1 was read as ROMK mod -0.49, RAM network inh 4, S1P4 ag -1 and S1P4 antag 2.
For CCCCOn1c(C)c(C(=O)OCC)c2c3no[n+]([O-])c3ccc21 the results were Cl transport mod -0.31, RAM network inh 12*, S1P4 ag 2, S1P3 antagonist 0, S1P4 antag -15 and RAM efflux-def 1.
Cc1onc(-c2ccccc2Cl)c1C(=O)Nc1ccc(F)c(F)c1 was read as ROMK mod 0.052, RAM network inh 1, S1P4 ag 1, S1P3 antagonist 1 and S1P4 antag -13.
For COCCn1nnnc1C(C(C)C)N1CCCC(C)C1 (stereo unspecified) the results were ROMK mod 0.22, Cl transport mod 0.038, RAM network inh 1, S1P4 ag -1, S1P3 antagonist -8 and S1P4 antag 10.
Screening Cc1ccc(C(=O)/C=C/c2cn(CC(O)CN3CCOCC3)c3ccccc23)cc1 (stereo unspecified) returned ROMK mod -1.7, Cl transport mod 3.8, RAM network inh 19*, S1P4 ag 2, S1P3 antagonist 18, S1P4 antag 2 and RAM efflux-def 2.
`COc1ccc(Cn2nnnc2C(C(C)C)N(Cc2ccco2)Cc2cccs2)cc1` (stereo unspecified) gave Cl transport mod 0.037, RAM network inh 12*, S1P4 ag 0, S1P3 antagonist 54*, S1P4 antag 2 and RAM efflux-def 4.

Bioassay records from PubChem.
